Compounds with a hit are over-represented: about 5.4% of the library has one in this group of screens.
CSC inhib: cancer stem cell inhibition; cancer stem cell-like cells viability, luminescence; inhibition, % at 7.5 µM; 300,000 tested, 1.1% active; in the data active = inhibition above about 75%; inconclusive = no clear call, values can overlap the other calls; tested in HMLE shEcad cells
MPTP inh: inhibitors of mitochondrial permeability transition pore; isolated mouse mitochondria, Ca2+ swelling absorbance, 30 min; inhibition, % at 10 µM; 360,000 tested, 1.4% active; AID 602449;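 active = inhibition of 50% or more, scaled per plate between neutral and stimulator controls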;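 also: 0% = DMSO wells given calcium and 100% = 1 mM EGTA wells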
Beta apoptosis: blocks beta cell apoptosis | 300,000 tested, 0.8% active | protection from apoptosis, % (concentration not given with the values) | INS-1E cytokine-induced death, ATP luminescence, 48 h; percent of positive-control rescue, neutral wells zero;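 active = Every replicate reaches about 75%, or at least half do and their mean reaches it too, limit read from the data; inconclusive = At least half of replicates reach the limit but their mean does not; inactive = Under half of replicates reach the limit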;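 also: 0% = cytokine-treated negative control wells and 100% = positive control rescue; higher means more ATP so stronger rescue from cytokine killing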
SKKanGAS inh: inhibitors of SKKanGAS S. pyogenes growth in kanamycin (SK-promoter or general growth effect). 300,000 tested, 1.3% active. AID 1662. inhibition, % at 7.5 µM. BacTiter-Glo, 6 h;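 active = mean replicate score, as percent of positive control median, at least 50; inconclusive = mean below 50 but one replicate at or above 50; inactive = mean and every replicate below 50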;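 also: strain carries kanamycin resistance gene driven by streptokinase promoter and grows in 40 µg/ml kanamycin; loss of luminescence reflects streptokinase promoter inhibition or plain growth inhibition; 0% = median of DMSO wells and 100% = positive control at its reference dose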
Mdm2 MdmX PPI: disrupts the human Mdm2-MdmX interaction; AID 485346; SaOS-2 split-luciferase Mdm2/MdmX complementation, luminescence; inhibition, % at 8 µM; 330,000 tested, 3% active; O15151+Q00987;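 active = inhibition of at least 50% at 8 µM in the primary screen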
Target sequence (O15151 whole entry, looked up): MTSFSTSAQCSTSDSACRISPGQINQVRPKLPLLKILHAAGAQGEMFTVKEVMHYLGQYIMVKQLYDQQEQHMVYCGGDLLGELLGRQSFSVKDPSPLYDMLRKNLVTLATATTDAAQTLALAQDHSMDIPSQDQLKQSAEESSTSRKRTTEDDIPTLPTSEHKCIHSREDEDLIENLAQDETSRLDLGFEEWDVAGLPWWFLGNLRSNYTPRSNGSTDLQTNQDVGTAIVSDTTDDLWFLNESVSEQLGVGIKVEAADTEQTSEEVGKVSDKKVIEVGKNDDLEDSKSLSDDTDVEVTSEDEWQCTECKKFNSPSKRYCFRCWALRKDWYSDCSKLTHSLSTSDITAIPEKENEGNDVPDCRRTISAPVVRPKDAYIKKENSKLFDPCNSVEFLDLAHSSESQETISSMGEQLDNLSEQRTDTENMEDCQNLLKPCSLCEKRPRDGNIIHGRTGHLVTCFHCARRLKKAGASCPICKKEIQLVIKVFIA
Target sequence (Q00987 whole entry, looked up): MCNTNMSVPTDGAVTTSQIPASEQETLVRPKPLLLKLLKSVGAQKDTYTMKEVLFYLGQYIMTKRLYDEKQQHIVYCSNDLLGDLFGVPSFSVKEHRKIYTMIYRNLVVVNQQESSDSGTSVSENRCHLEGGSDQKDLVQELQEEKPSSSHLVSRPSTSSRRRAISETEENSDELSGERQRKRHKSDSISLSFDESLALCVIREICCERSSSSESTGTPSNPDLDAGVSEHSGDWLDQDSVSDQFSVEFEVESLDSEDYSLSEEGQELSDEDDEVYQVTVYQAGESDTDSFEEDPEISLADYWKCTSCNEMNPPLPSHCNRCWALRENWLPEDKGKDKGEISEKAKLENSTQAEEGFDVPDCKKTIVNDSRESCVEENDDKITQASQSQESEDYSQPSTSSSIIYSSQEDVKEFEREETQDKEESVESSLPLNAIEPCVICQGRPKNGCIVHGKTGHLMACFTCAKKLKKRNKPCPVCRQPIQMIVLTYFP
Calb FLC: affects C. albicans growth with fluconazole | growth inhibition, % (concentration not given with the values) | C. albicans CaCi-2 (fluconazole-resistant clinical isolate) + fluconazole, Alamar Blue growth, 48 h | AID 1979 | 300,000 tested, 0.57% active;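 active = growth inhibition above about 58% in most replicates, limit read from the data, passing the limit was not always enough; inconclusive = exactly half the replicates above a set limit; inactive = most replicates below a set limit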;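 also: all wells also contain fluconazole at 8 µg/ml as a sub-toxic cotreatment; 0% = median of DMSO wells and 100% = median of geldanamycin control wells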
Mdm2 MdmX conf: confirmation of human Mdm2/MdmX interaction inhibitors. Mdm2-MdmX binding, luminescent assay. 10,000 tested, 55% active. AID 489028. inhibition, % at 8 µM. shares compounds with Mdm2 MdmX PPI; in the data active = inhibition above about 40%
FLuc counter: full-length luciferase inhibition in Mdm2/MdmX counter-screen; shares compounds with Mdm2 MdmX PPI; SaOS-2 full-length luciferase counterscreen, luminescence; inhibition, % at 8 µM; 6,200 tested, 77% active;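 active = mean inhibition at 8 µM reaching about 37%, which flags the compound as non-specific, limit read from the data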;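 also: p53-null SaOS-2 cells with luciferase driven by a doxycycline-inducible promoter; compound on cells about two nights before reading with doxycycline added after day one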
* = called active by the depositor; u = inconclusive; x = no result given.

SMILES	CSC inhib	MPTP inh	Beta apoptosis	SKKanGAS inh	Mdm2 MdmX PPI	Calb FLC	Mdm2 MdmX conf	FLuc counter
O=C1C=C(c2cccs2)C[C@H](c2ccccc2)[C@H]1n1nnc([N+](=O)[O-])n1	149*	-2	101*	22	74*	-10	54*	172*
CC(C)(C)OC(=O)N[C@@H](Cc1ccccc1)C(=O)N[C@@H](CO)[C@H](O)[C@@H]1C[C@@H]1C(=O)NC1CCCCC1	-14	-2	1	x	22	x	x	x
COc1ccc(-c2csc(/C(C#N)=C/Nc3ccc4c(c3)OCCO4)n2)cc1	5	2	14	0	52*	-2	8	x
CC(C)(C)NC(=O)C(c1ccccn1)N(C(=O)C1CSC(=O)C1)c1cccc(F)c1 (stereo unspecified)	6	0	-3	3	-6	12	x	x
COc1ccc(NC(=O)c2ccc(-c3ccc([N+](=O)[O-])cc3)o2)cc1	4	4	1	4	9	-2	x	x
COc1ccc(C(=O)N/N=C/c2cc(Br)ccc2O)cc1OC	36	6	104*	86*	67*	2	64*	30
O=C(CSc1nc2c(sc3ccccc32)c(=O)n1CCCN1CCCC1)NCC1CCCO1 (stereo unspecified)	-3	-1	4	4	6	-11	x	x
CC(=O)Nc1cccc(C(=O)/C=C/c2ccc(F)cc2)c1	46	0	4	-6	73*	u	25	x
Cc1cc(CN(C)C(=O)CC2C(=O)NCCN2Cc2ccc(-c3ccccc3)cc2)on1 (stereo unspecified)	-6	-3	-5	3	3	0	x	x
Cc1ccc2nc(-c3ccccc3)cc(C(=O)N(C)CC(=O)Nc3ccccc3Br)c2c1	x	0	9	3	53*	3	28	x
CC1CC(=O)C2=C(C1)Nc1ccccc1SC2c1ccc(F)cc1 (stereo unspecified)	-6	23	23	2	-2	-45	x	x
COc1cc(-n2c(=O)c3ccccc3n(CC(=O)c3ccccc3)c2=O)cc(OC)c1OC	-14	0	5	-18	83*	1	4	x
Nc1ncn([C@H]2C[C@H](O)[C@@H](CO)O2)c(=O)n1	8	-3	14	1	20	-3	x	x
COC(=O)c1cccc(NC(=O)CSCc2ccccc2)c1	-2	0	x	-4	11	2	x	x
COc1cccc(-c2cc(C(=O)NCc3cccs3)no2)c1	-10	5	3	3	-85	-2	x	x
Cc1ccc(C(=O)Nc2ccnc(-c3cccnc3)n2)cc1	3	-2	-7	-3	28	57	x	x
c1ccc(C(c2ccccc2)N2CCN(c3nc4ccccc4n4cnnc34)CC2)cc1	32	x	108*	10	68*	14	18	x
Cc1cc(=O)n(Cc2ccccc2)c(O)c1C#N	5	0	-1	2	-12	9	x	x
Oc1c(Cl)cc(Cl)cc1Sc1cc(Cl)cc(Cl)c1O	120*	x	28	106*	100*	x	92*	17
CC(C)OC(=O)c1sc2nc(-c3ccccc3)ccc2c1N	7	3	4	-11	52*	13	45*	180*
c1ccc(CNc2nc(-c3ccccn3)nc3ccccc23)cc1	50	0	106*	93*	78*	-10	78*	23
COc1cc2[nH]c3c(N4CCC(C(N)=O)CC4)ncnc3c2cc1OC	-13	x	-2	0	18	3	x	x
COc1ccc(COc2ccsc2C(=O)Nc2ccc(Cl)c(Cl)c2)cc1	17	3	-5	0	76*	-15	7	x
CCc1nnc(NC(=O)c2ccc(Cl)c(S(=O)(=O)N3CCc4ccccc43)c2)s1	18	6	-4	38	-7	-28	x	x
CC(=O)N1CCN(c2ccc(NC(=O)c3ccc([N+](=O)[O-])o3)cc2Cl)CC1	11	0	-2	24	69*	-3	68*	27
SMILES	CSC inhib	MPTP inh	Beta apoptosis	SKKanGAS inh	Mdm2 MdmX PPI	Calb FLC	Mdm2 MdmX conf	FLuc counter
COc1ccc(-c2csc3nc(-c4cccnc4)nc(N4CCC(C(N)=O)CC4)c23)cc1OC	-3	-1	-26	6	42	27	x	x
O=c1c2cc(Br)ccc2[nH]c(=S)n1Cc1ccccc1	x	0	x	17	30	-7	x	x
CCCNC(=O)c1ccc(S(=O)(=O)c2ccc(OC)cc2)c([N+](=O)[O-])c1	6	3	-22	-7	87*	0	53*	19
Cc1coc(NC(=O)CSc2nc(-c3ccc(Cl)cc3)cc(C(F)(F)F)c2C#N)n1	-17	7	2	9	44	-6	x	x
CC(C)(C)c1ccc(CN2N=Nc3ccccc3S2(=O)=O)cc1	-3	-6	15	4	67*	1	47*	59*
COC(=O)c1cc(=O)n(CCc2ccc(OC)c(OC)c2)c(=Nc2ccc(F)c(Cl)c2)s1	110*	0	11	-1	84*	1	11	x
O=C(CSc1n[nH]c(-c2ccccn2)n1)Nc1cccc(Cl)c1	1	-1	0	-7	60*	-6	53*	40*
CCN1CCN(Cc2ccc(NC(=O)c3cc(NC(=O)c4cc(-c5ccc(OC)cc5)n[nH]4)cc(OC)c3)cc2C(F)(F)F)CC1	u	1	10	71*	95*	52	24	x
COc1cc(Cl)ccc1NC(=S)N(CCCN1CCOCC1)Cc1cn(C)c2ccccc12	8	-1	-12	0	55*	25	22	x
C[C@@H]1CN([C@H](C)CO)C(=O)c2cccc(NC(=O)Nc3ccc(C(F)(F)F)cc3)c2O[C@H]1CN(C)S(=O)(=O)c1cccs1	x	2	4	x	57*	x	41*	73*
Cc1[nH]c2ccc(C(=O)N3CCN(c4ccccc4Cl)CC3)cc2c1C	51	0	-5	25	28	x	x	x
CCC(C(=O)OCC(=O)Nc1cccc(C(C)=O)c1)c1ccccc1 (stereo unspecified)	-11	3	-4	1	3	-2	x	x
COc1ccc(C2CC(O)(c3ccccc3)Oc3c(C)ccc(C)c32)cc1 (stereo unspecified)	x	2	-5	89*	51*	-2	25	x
COc1cc2ncc(S(=O)(=O)c3ccccc3)c(N3CCCC(C)C3)c2cc1OC (stereo unspecified)	9	0	11	44	51*	-4	18	x
CC(C)C[C@H](NC(=O)N1CC(=O)Nc2ccccc21)C(=O)N[C@@H](Cc1c[nH]c2ccccc12)C(=O)O	1	1	0	-1	7	-5	x	x
O=C(NC(=S)NNC(=O)c1ccco1)c1ccccc1	-3	0	5	42	27	7	x	x
CCOc1ccccc1Nc1cc(C)c2cccc(C)c2n1	30	3	10	14	-11	6	x	x
N#CCNC(=O)C1c2ccccc2Oc2ccccc21	-16	-1	-6	-12	19	-13	x	x

Compound activity as filed in PubChem BioAssay.
